Rows were chosen to be rich in hits. Some 19% of all compounds tested hit in one or more screens of this group.
HT1080-NT tox: kills 2HG-producing HT-1080-NT fibrosarcoma cells. HT-1080-NT fibrosarcoma viability, CellTiter-Glo ATP luminescence, 48 h. Potency, µM (highest dose often 46.1 µM), for the others: at the highest dose activity, negative = less viability, usual class: cytotoxic. actives 1.6% (n = 360,000). AID 686970;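 further: NT is the 2HG producing partner of a matched IDH1 knockdown line; potency means the concentration at half of the fitted maximal effect; 0% = DMSO-treated cells and -100% = media-only wells without cells; nearly all actives have a fitted effect of over 55% in size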
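Toxicity toward the 2HG-producing NT line was scored as %Activity, normalised to DMSO and no-cell wells, from CellTiter-Glo luminescence after 48 hours' treatment.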
DT40 TDP1 CPT: DT40-hTDP1 cell growth loss with CPT; Potency, µM (titrated, usually from 46.2 µM), for the others: top-dose activity change, negative = growth inhibition, hits mostly inhibitors; chicken DT40 Tdp1-/-;hTDP1 cells + 20 nM CPT, ATP luminescence, 48 h; actives 12% (n = 420,000); further: potency means the concentration at half of the fitted maximal effect; nearly all actives have a fitted effect of over 55% in size
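Chicken DT40 Tdp1-/- cells complemented with human TDP1, 400 cells/well, exposed to compounds plus 20 nM camptothecin for at least 48 h at 37 C; viability read as ATP content by CellTiter-Glo luminescence.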
HT1080 IDH1KD tx: HT-1080 IDH1 knockdown cell toxicity (counter line). actives 2% (n = 360,000). Potency, µM (doses to about 46.1 µM), without a hit: at the top dose activity, negative = toxicity, actives largely listed as cytotoxic. AID 686971. HT-1080 IDH1 knockdown viability, ATP luminescence, 48 h;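 further: potency means the concentration at half of the fitted maximal effect; 0% = DMSO wells and -100% = cell-free medium wells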
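IDH1KD HT-1080 cells, 750/well, RPMI + 5% FBS; compound pinned after 2 h settling; 48 h, 37 °C; CellTiter-Glo luminescence; % activity normalised to DMSO and no-cell wells; curves fitted, classed by r2 and efficacy.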
TDP1 cell noCPT: qHTS for Inhibitors of human tyrosyl-DNA phosphodiesterase 1 (TDP1): qHTS in cells in absence of CPT | DT40 Tdp1-/- hTDP1 cells, no CPT, ATP luminescence, 48 h | Potency, µM (top dose mostly 46.2 µM), for inactives: at the top dose activity change, negative = growth inhibition, actives largely listed as inhibitors | actives 15% (n = 420,000); further: potency means the concentration at half of the fitted maximal effect; nearly all actives have a fitted effect of over 55% in size
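Growth kinetics read by CellTiter-Glo luminescence after ≥48 hr at 37 °C. Cells: DT40 Tdp1-/- stably carrying human TDP1, 400 per well, compound exposure in the absence of CPT (DMSO vehicle).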
IL-1B inflam inh: inflammasome signaling inhibition, IL-1 beta readout | THP-1 LPS/ATP IL-1B secretion, AlphaLISA, 16 h; stronger effect = lower value | actives 4.7% (n = 360,000) | activity change, % at 57.5 µM; in the data active means activity change below about -50%; inconclusive means mostly about -30% to -49%
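Secreted IL-1B measured by AlphaLISA bead assay after 16 h compound exposure of THP-1 cells; compounds (final up to 57.5 uM) added 1 h before LPS (250 ng/mL) and ATP (1.25 mM) stimulation; lower signal means less secretion.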
Starred values were filed as active, the others as inactive; [ ] = remark or other dose. Unless noted, the call rests on the fitted dose curve; in most records, active means well fitted curve in the direction sought with a large enough effect; inconclusive means small, poorly fitted or top-dose-only effect, or another doubt; inactive means no such curve, though single readings can be large; an effect the other way counts as inactive or inconclusive. Unless noted, on the % scale 0 is the no-effect control and ±100 the full control effect.

For CCOC(=O)C(C)Sc1ccc2nnc(-c3ccc(OCC)cc3)n2n1 (stereo not drawn) the results were DT40 TDP1 CPT 10µM* and TDP1 cell noCPT -89%.
For COc1cc(/C=C2/CCc3ccccc3C2=O)cc(OC)c1OC the results were HT1080-NT tox -17%, DT40 TDP1 CPT inconclusive, HT1080 IDH1KD tx -23%, TDP1 cell noCPT 15µM* and IL-1B inflam inh -99*.
Screening COc1cc(NC(=S)NCCc2ccc(S(N)(=O)=O)cc2)c(OC)cc1Cl returned HT1080-NT tox 6%, DT40 TDP1 CPT -19%, HT1080 IDH1KD tx 0%, TDP1 cell noCPT -10% and IL-1B inflam inh 3.
`O=C(Nc1ccncc1)C1CCN(S(=O)(=O)c2ccc(Cl)c(C(F)(F)F)c2)CC1` gave HT1080-NT tox 2%[9.24 µM], DT40 TDP1 CPT 16µM*, HT1080 IDH1KD tx -18%, TDP1 cell noCPT 15µM* and IL-1B inflam inh inconclusive.
`CCCC1c2ccc(C)n2CCN1C(=O)Nc1ccccc1Cl` (stereo not drawn) gave HT1080-NT tox -1%, DT40 TDP1 CPT -28%, HT1080 IDH1KD tx 5%, TDP1 cell noCPT 21µM* and IL-1B inflam inh -21.
For CC(C)(C)C1CCc2onc(C(=O)NCc3ccc(F)cc3)c2C1 (stereo not drawn) the results were HT1080-NT tox 20%, DT40 TDP1 CPT inconclusive, HT1080 IDH1KD tx 16%, TDP1 cell noCPT inconclusive and IL-1B inflam inh -30.
Cc1cccc(Nc2ncnc(N)c2[N+](=O)[O-])n1 was read as HT1080-NT tox 13%, DT40 TDP1 CPT 9.2µM*, HT1080 IDH1KD tx -10%, TDP1 cell noCPT 16µM* and IL-1B inflam inh -14.
For CCOc1ccccc1NC(=O)Cn1c(=O)n(-c2ccc(C)c(C)c2)c(=O)c2oc3ccccc3c21 the results were DT40 TDP1 CPT -16% and TDP1 cell noCPT inconclusive.
Cc1ccccc1C1(CC(=O)N2CCCCC2C)CC(=O)N(Cc2cccnc2)C1=O (stereo not drawn) was read as DT40 TDP1 CPT 17%[9.04 µM] and TDP1 cell noCPT inconclusive.
Cc1oc2ccc(O)c(CN3CCN(Cc4ccccc4)CC3)c2c1C(=O)Nc1cccc(Cl)c1C was read as DT40 TDP1 CPT 16µM* and TDP1 cell noCPT -77%.
Screening COc1ccc(-c2cc(C(=O)Nc3ccc(S(N)(=O)=O)cc3)c3ccccc3n2)cc1OC returned HT1080-NT tox -22%, DT40 TDP1 CPT -10%, HT1080 IDH1KD tx inconclusive, TDP1 cell noCPT inconclusive and IL-1B inflam inh 13.
Cc1cc(Cl)ccc1OC(C)C(=O)Nc1cccc(S(=O)(=O)N2CCOCC2)c1 (stereo not drawn) was read as HT1080-NT tox -13%, DT40 TDP1 CPT inconclusive, HT1080 IDH1KD tx -22%, TDP1 cell noCPT inconclusive and IL-1B inflam inh inconclusive.
`CCOC(=O)C1C(=O)C=C(c2cccs2)CC1c1ccccc1` (stereo not drawn) gave HT1080-NT tox 18%, DT40 TDP1 CPT inconclusive, HT1080 IDH1KD tx 14%, TDP1 cell noCPT 16µM* and IL-1B inflam inh -11.
`CC(/C=C\c1ccccc1)=C/C(=O)O` gave HT1080-NT tox -1%, DT40 TDP1 CPT 8%, HT1080 IDH1KD tx -1%, TDP1 cell noCPT -19% and IL-1B inflam inh -19.
`N#Cc1ccc(CSc2ccc(S(=O)(=O)N3CCCC3)cn2)cc1` gave HT1080-NT tox -2%[9.24 µM], DT40 TDP1 CPT inconclusive, HT1080 IDH1KD tx -6%, TDP1 cell noCPT 26µM* and IL-1B inflam inh -24.
CCOc1ccc(CN(C)C(=O)CNC(=O)c2cc(OC)c(OC)c(OC)c2)cc1 was read as HT1080-NT tox 10%, DT40 TDP1 CPT 1%, HT1080 IDH1KD tx 1%, TDP1 cell noCPT -18% and IL-1B inflam inh 6.
For O=C(Nc1ccc(OCC(=O)N2CCOCC2)cc1)c1ccccc1F the results were HT1080-NT tox 3%, DT40 TDP1 CPT 2%, HT1080 IDH1KD tx 0%, TDP1 cell noCPT -3% and IL-1B inflam inh 19.

Screening data: PubChem BioAssay, National Center for Advancing Translational Sciences (NCATS)
